Experimental findings from PubChem BioAssay (Tox21) are described below.

The target in assay [1] is Peroxisome proliferator-activated receptor gamma (Homo sapiens) (UniProt P37231). The assay can be described thus: qHTS assay to identify small molecule antagonists of the peroxisome proliferator-activated receptor gamma (PPARg) signaling pathway (AID 743191; calls by dose curve; note: series mostly up to about 63 µM; nearly all actives have a fitted effect of over 30% in size). An outline of the steps: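 Beta-lactamase reporter under UAS control in HEK293H PPARg-bla cells; compound treatment 17 h at 37C. Read-out: fluorescence intensity after 1 h room-temperature incubation with LiveBLAzer B/G FRET substrate.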
Background: Quantitative high-throughput screening tests each substance at several concentrations.

Assay [2] in a line: qHTS assay to identify small molecule antagonists of the peroxisome proliferator-activated receptor gamma (PPARg) signaling pathway - cell viability counter screen (AID 743194). Note: nearly all actives have a fitted effect of over 55% in size. The essentials:
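Viability was measured as CellTiter-Glo luminescence in GeneBLAzer PPARg UAS-bla HEK293H cells. These cells had been exposed 17 h at 37 C to compounds together with rosiglitazone at 50 nM final, with the beta-lactamase readout taken in the same wells.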

Assay [3] in a line: qHTS assay for small molecule agonists of the antioxidant response element (ARE) signaling pathway (AID 743202; active = well fitted activation curve with a large enough effect in the signal ratio in the repeat runs, not every such curve was filed as active; the % refers to the signal ratio; note: potency is the fitted concentration of half-maximal effect). The essentials:
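Beta-lactamase reporter activity, read as fluorescence intensity, reflects ARE/Nrf2 pathway induction in HepG2 cells after 16 h compound exposure at 37 C; substrate loading was 2 h at room temperature.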

Assay [4] in a line: qHTS assay for small molecule agonists of the antioxidant response element (ARE) signaling pathway - cell viability counter screen (AID 743203; calls by dose curve; note: nearly all actives have a fitted effect of over 55% in size; note: potency is the fitted concentration of half-maximal effect). The essentials: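 Luminescence read-out (CellTiter-Glo, 30 min at room temperature) measured cell viability in the same wells as the ARE beta-lactamase reporter. HepG2 ARE-bla cells were treated with compounds for 16 hrs at 37C/5% CO2.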

Assay [5] in a line: qHTS assay for small molecule activators of the heat shock response signaling pathway - cell viability counter screen (AID 743209). Note: nearly all actives have a fitted effect of over 50% in size. An outline of the steps:
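HSE-bla HeLa; 1500 cells/well; overnight 37 C, 5% CO2; compound 5 h 37 C; LiveBLAzer B/G substrate 2.5 h RT; CellTiter-Glo 30 min RT; luminescence.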

Assay [6] can be described thus: qHTS assay for small molecule activators of the heat shock response signaling pathway (AID 743210; active = well fitted activation curve with a large enough effect in the signal ratio in the repeat runs, with a control signal flat, not every such curve was filed as active; the % refers to the signal ratio;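 note: HeLa cells with beta-lactamase reporter driven by heat shock elements; series mostly up to about 63 µM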). An outline of the steps: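 Fluorescence from a cleaved B/G FRET substrate (2.5 h, room temp) reports HSE-driven beta-lactamase in HeLa cells treated 5 h at 37 C with DMSO-dissolved compounds.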
The nature of assay [7]: qHTS assay to identify small molecule agonists of the peroxisome proliferator-activated receptor delta (PPARd) signaling pathway - cell viability counter screen (AID 743211). Note: nearly all actives have a fitted effect of over 55% in size. Note: potency is the fitted concentration of half-maximal effect. The essentials: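 Read-out: CellTiter-Glo luminescence, 30 min RT, measured in the same wells as the beta-lactamase reporter. Cells: GeneBLAzer PPAR delta UAS-bla HEK293H, 3000 cells/well, compound exposure 17 h at 37C.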

Assay [8] concerns the target Peroxisome proliferator-activated receptor delta (Homo sapiens) (UniProt Q03181). Put plainly: qHTS assay to identify small molecule agonists of the peroxisome proliferator-activated receptor delta (PPARd) signaling pathway (AID 743212; calls by dose curve). An outline of the steps: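 Steps: seed PPARd-bla HEK293H cells; incubate 5 h, 37 C, 5% CO2; add compounds in DMSO; incubate, 37 C; add LiveBLAzer B/G FRET substrate; hold 2 h at room temperature; measure fluorescence.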

Assay [9] can be described thus: qHTS assay to identify small molecule antagonists of the peroxisome proliferator-activated receptor delta (PPARd) signaling pathway - cell viability counter screen (AID 743213). Note: nearly all actives have a fitted effect of over 50% in size. An outline of the steps:
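In this counter screen, HEK293H cells carrying a UAS-beta-lactamase reporter are co-treated with test compounds and 300 nM L165041 (final) for 17 h at 37 C; cell viability is quantified by CellTiter-Glo luminescence.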

Assay [10] in a line: qHTS assay to identify small molecule antagonists of the farnesoid-X-receptor (FXR) signaling pathway - cell viability counter screen (AID 743221; active = well fitted cell-killing curve with a large enough effect in the repeat runs, not every such curve was filed as active; note: nearly all actives have a fitted effect of over 50% in size). The essentials:
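HEK 293T FXR-bla cells, 5 h pre-incubation; compound + CDCA 50 uM final, 16 h, 37 C; beta-lactamase FRET read first, then CellTiter-Glo luminescence, 30 min RT.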

Assay [11] addresses Vitamin D3 receptor (Homo sapiens) (UniProt P11473). Put plainly: qHTS assay to identify small molecule antagonists of the vitamin D receptor (VDR) signaling pathway (AID 743223; active = well fitted inhibition curve with a large enough effect in the signal ratio in the repeat runs, not every such curve was filed as active; the % refers to the signal ratio). The essentials: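 Beta-lactamase reporter read-out: FRET substrate fluorescence after 2 h at room temperature, following 16 h exposure of VDR-bla cells to test compound plus 3 nM (final) 1alpha,25-dihydroxyvitamin D3 agonist at 37C.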

A short description of assay [12]: qHTS assay to identify small molecule agonists of the farnesoid-X-receptor (FXR) signaling pathway - cell viability counter screen (AID 743218). Note: nearly all actives have a fitted effect of over 45% in size. An outline of the steps:
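Luminescence from CellTiter-Glo, read after 30 min at RT, reports viability of GeneBLAzer FXR-UAS-bla HEK 293T cells treated 16 h with compounds in the wells used for the beta-lactamase reporter.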

Assay [13] deals with Bile acid receptor (Homo sapiens) (UniProt Q96RI1). Put plainly: qHTS assay to identify small molecule agonists of the farnesoid-X-receptor (FXR) signaling pathway (AID 743220; active = well fitted activation curve with a large enough effect in the signal ratio in the repeat runs, not every such curve was filed as active; the % refers to the signal ratio). An outline of the steps:
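FXR-UAS-bla HEK 293T cells carrying a UAS-driven beta-lactamase reporter were plated for 5 h at 37C/5% CO2, then exposed to DMSO-dissolved Tox21 10K compounds for 16 h at 37C. A LiveBLAzer B/G FRET substrate was loaded for 2 h at room temperature before fluorescence reading.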

Assay [14] can be described thus: qHTS assay to identify small molecule that activate the aryl hydrocarbon receptor (AhR) signaling pathway - cell viability counter screen (AID 743086). Note: nearly all actives have a fitted effect of over 45% in size. Note: potency is the fitted concentration of half-maximal effect. The essentials: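 Cytotoxicity counter screen: CellTiter-Fluor signal (30 min, 37 C) in 4000 HepG2 cells/well carrying the DRE-luciferase reporter, following 24 h compound exposure at 37 C.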
Assay [15] addresses Peroxisome proliferator-activated receptor gamma (Homo sapiens) (UniProt P37231). The assay can be described thus: qHTS assay to identify small molecule agonists of the peroxisome proliferator-activated receptor gamma (PPARg) signaling pathway (AID 743094; active = well fitted activation curve with a large enough effect in the signal ratio in the repeat runs, not every such curve was filed as active; the % refers to the signal ratio). The essentials:
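HEK293H PPARg-bla cells, 5 h settle at 37C/5% CO2; compound (DMSO) 17 h, 37C; B/G FRET substrate 1 h RT; fluorescence intensity read-out. qHTS format.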

Assay [16] has as its target Peroxisome proliferator-activated receptor delta (Homo sapiens) (UniProt Q03181). Put plainly: qHTS assay to identify small molecule antagonists of the peroxisome proliferator-activated receptor delta (PPARd) signaling pathway (AID 743215; active = well fitted inhibition curve with a large enough effect in the signal ratio in the repeat runs, not every such curve was filed as active; the % refers to the signal ratio;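 note: cells stimulated with agonist L165041 at 300 nM final during compound exposure; series mostly up to about 62 µM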). The essentials: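 HEK293H GeneBLAzer PPARd UAS-bla reporter cells; cpd + L165041 300 nM final, 17 h 37 C; LiveBLAzer B/G FRET substrate 2 h RT; fluorescence intensity read-out. Antagonist mode.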

Assay [17] has as its target Vitamin D3 receptor (Homo sapiens) (UniProt P11473). The assay can be described thus: qHTS assay to identify small molecule agonists of the vitamin D receptor (VDR) signaling pathway (AID 743222; calls by dose curve). The essentials: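 Beta-lactamase reporter readout (LiveBLAzer B/G FRET, 2 h RT) in VDR-bla cells after 16 h compound treatment at 37C, 5% CO2; cells pre-incubated 4 h before pin transfer of DMSO solutions.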

The target in assay [18] is Aryl hydrocarbon receptor (Homo sapiens) (UniProt P35869). The assay can be described thus: qHTS assay to identify small molecule that activate the aryl hydrocarbon receptor (AhR) signaling pathway (AID 743085).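 Note: HG2L7.5c1 human HepG2 liver cells with stably integrated DRE-driven firefly reporter; series mostly up to about 70 µM; nearly all actives have a fitted effect of over 15% in size.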 An outline of the steps: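 Luminescence read-out: ONE-Glo reagent, 30 min at room temperature, in HG2L7.5c1 HepG2 reporter cells treated 24 h at 37C. Viability was measured beforehand by CellTiter-Fluor fluorescence after 30 min at 37C.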

Inconclusive results are not listed. Calls of active or inactive are those of the source. Unless noted, calls come from the whole dose curve; as a rule, active = well fitted curve in the direction sought with a large enough effect in the repeat runs; inconclusive = weak or mixed curves; inactive = no such curve, though single readings can be large; an effect the other way counts as inactive or inconclusive.

Chain of Vitamin D3 receptor (Homo sapiens) (P11473 whole entry, looked up): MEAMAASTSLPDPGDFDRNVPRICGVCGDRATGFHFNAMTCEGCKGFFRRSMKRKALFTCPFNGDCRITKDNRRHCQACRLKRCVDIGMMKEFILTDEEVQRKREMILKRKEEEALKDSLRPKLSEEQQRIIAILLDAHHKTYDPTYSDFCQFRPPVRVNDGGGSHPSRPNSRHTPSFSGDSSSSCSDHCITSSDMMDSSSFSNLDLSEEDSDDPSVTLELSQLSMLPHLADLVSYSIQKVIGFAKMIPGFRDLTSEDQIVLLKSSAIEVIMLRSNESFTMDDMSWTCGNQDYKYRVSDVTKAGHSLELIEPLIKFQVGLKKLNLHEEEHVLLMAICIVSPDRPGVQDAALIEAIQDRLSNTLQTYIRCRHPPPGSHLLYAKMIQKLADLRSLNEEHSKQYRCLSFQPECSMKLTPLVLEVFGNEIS
Chain of Peroxisome proliferator-activated receptor gamma (Homo sapiens) (P37231 whole entry, looked up): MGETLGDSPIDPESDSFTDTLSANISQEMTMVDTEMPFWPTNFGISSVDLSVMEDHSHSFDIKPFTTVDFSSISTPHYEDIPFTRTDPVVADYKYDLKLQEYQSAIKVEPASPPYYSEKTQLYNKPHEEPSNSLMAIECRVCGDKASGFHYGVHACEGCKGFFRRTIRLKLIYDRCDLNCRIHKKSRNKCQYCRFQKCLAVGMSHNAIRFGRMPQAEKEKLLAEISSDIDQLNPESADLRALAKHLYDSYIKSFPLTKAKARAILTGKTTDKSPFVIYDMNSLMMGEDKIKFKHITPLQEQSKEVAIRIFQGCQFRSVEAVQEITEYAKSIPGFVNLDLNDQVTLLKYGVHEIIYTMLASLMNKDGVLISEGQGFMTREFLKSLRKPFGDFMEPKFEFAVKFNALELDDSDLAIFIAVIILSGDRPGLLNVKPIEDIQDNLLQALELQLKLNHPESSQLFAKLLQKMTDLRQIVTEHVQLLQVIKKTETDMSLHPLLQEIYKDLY
Chain of Peroxisome proliferator-activated receptor delta (Homo sapiens) (Q03181 whole entry, looked up): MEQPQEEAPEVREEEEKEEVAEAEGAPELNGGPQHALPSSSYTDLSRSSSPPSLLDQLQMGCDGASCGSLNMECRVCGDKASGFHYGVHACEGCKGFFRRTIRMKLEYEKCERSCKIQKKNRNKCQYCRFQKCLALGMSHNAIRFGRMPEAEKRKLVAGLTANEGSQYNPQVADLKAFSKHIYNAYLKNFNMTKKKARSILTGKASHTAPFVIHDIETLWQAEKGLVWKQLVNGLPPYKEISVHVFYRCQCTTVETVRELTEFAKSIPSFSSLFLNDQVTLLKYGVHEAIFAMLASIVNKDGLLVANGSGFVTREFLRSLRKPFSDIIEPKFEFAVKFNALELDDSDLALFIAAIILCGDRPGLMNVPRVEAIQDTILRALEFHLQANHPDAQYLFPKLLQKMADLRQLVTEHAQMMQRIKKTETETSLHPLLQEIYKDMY
Chain of Aryl hydrocarbon receptor (Homo sapiens) (P35869 whole entry, looked up): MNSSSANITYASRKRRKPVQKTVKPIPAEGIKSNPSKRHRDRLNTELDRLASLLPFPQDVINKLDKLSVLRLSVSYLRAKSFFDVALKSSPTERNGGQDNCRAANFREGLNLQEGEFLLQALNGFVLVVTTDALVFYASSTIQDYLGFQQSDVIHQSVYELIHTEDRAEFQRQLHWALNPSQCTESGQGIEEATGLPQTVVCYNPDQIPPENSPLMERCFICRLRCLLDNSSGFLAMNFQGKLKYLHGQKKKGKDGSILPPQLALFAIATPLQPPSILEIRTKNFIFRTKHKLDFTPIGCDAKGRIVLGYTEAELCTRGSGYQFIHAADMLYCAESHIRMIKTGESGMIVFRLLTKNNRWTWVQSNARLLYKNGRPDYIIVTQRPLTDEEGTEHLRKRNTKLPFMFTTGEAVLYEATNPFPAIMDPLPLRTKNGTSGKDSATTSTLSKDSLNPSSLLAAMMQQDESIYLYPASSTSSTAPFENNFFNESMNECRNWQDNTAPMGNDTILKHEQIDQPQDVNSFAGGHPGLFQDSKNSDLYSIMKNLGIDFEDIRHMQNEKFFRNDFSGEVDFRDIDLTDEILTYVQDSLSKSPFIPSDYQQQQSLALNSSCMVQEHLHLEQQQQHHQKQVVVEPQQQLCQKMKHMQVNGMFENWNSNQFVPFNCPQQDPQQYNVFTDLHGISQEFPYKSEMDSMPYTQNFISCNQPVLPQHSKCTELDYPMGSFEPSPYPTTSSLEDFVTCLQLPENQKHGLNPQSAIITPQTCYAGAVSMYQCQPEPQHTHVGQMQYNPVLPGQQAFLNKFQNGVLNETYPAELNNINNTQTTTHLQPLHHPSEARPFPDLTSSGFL
Chain of Bile acid receptor (Homo sapiens) (Q96RI1 whole entry, looked up): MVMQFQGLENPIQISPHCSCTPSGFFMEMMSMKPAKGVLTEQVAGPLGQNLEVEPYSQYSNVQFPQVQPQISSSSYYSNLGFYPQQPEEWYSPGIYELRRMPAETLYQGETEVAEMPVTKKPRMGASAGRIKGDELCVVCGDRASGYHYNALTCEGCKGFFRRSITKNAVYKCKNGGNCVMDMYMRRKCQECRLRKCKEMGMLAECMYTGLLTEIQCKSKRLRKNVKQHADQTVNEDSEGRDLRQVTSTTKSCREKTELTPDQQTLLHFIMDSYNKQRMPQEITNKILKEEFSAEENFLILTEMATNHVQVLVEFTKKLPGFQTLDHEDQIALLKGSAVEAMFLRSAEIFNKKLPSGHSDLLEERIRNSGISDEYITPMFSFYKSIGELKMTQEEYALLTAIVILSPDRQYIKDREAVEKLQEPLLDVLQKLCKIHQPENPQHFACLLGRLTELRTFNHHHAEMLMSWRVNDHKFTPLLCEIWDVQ

As for `O=C1Cc2cc(Cl)ccc2N1`, the Potency entry in assay [1], in [2], in [4], in assay [5], in [6] and in assay [7] was “inactive” throughout. In addition, the Potency result in assay [8], in assay [9], in assay [10] and in assay [11] was “inactive” each time. Further, in [3], the Potency was 21100 nM (active).
Regarding `CCCCN(CCN(CCCC)C(=O)N1CCOCC1)C(=O)N1CCOCC1`, the Potency entry in assay [2], in assay [3], in assay [4], in assay [5], in assay [12] and in [11] was “inactive” each time.
For `CC(C)=CCC/C(C)=C/CC/C(C)=C/C(=O)OCC(=O)[C@@]1(O)CC[C@H]2[C@@H]3CCC4=CC(=O)C=C[C@]4(C)[C@H]3[C@@H](O)C[C@@]21C`, the Potency entry in [5] is “inactive”. Also, the Potency in assay [7] was 23700 nM (active).
In the case of `C[C@@]12CCC[C@H]1[C@@H]1CC[C@H]3C[C@@H](O)CC[C@]3(C)[C@H]1CC2`, the Potency result in [2], in assay [3], in [4], in [5], in assay [8] and in [9] was “inactive” each time. For the same molecule, the Potency result in [12], in assay [13] and in assay [10] was “inactive” in each case.
As to `c1ccc2c(c1)CCc1ccccc1N2`, the Potency entry in [14], in [15], in assay [1], in assay [2], in assay [3] and in assay [4] was “inactive” throughout. In addition, the Potency entry in assay [5], in [6], in assay [7], in [8], in assay [9] and in [16] was “inactive” each time. For the same molecule, the Potency result in [12], in assay [10] and in assay [17] was “inactive” throughout.
In the case of `C[C@H]1C[C@H](O)c2ccsc2S1(=O)=O`, the Potency result in assay [2], in assay [3], in assay [4], in assay [5], in [6] and in assay [7] was “inactive” in each case. For the same molecule, the Potency result in assay [8], in assay [16] and in [10] was “inactive” throughout.
In the case of `CN1CC(=O)N2[C@H](c3ccc4c(c3)OCO4)c3[nH]c4ccccc4c3C[C@@H]2C1=O`, the Potency entry in assay [15], in assay [1], in [2], in assay [3], in assay [4] and in [5] was “inactive” throughout. Further, the Potency entry in assay [6], in assay [7], in [8], in assay [9], in assay [16] and in assay [10] was “inactive” in each case. Besides, the Potency result in [17] and in assay [11] was “inactive” in each case.
Turning to `CC(C)C[C@H](NC(=O)[C@H](CCc1ccccc1)NC(=O)CN1CCOCC1)C(=O)N[C@@H](Cc1ccccc1)C(=O)N[C@@H](CC(C)C)C(=O)[C@@]1(C)CO1`, the Potency result in [18] and in assay [5] was “inactive” each time. Besides, the Potency in [14] is 47.3 nM (active); in [3], 66.8 nM (active); in [4] it was 3760 nM (active); in assay [7] it was 237 nM (active).
Take `NNC(=O)CP(=O)(c1ccccc1)c1ccccc1`: the Potency result in assay [14], in [2], in assay [3], in [4], in assay [5] and in [6] was “inactive” in each case. Besides, the Potency result in assay [7], in [8], in assay [9], in assay [12] and in assay [10] was “inactive” throughout.
`CC(C)(C)CC(=O)OCC(=O)[C@@]1(O)CC[C@H]2[C@@H]3CCC4=CC(=O)C=C[C@]4(C)[C@H]3[C@@H](O)C[C@@]21C`: the Potency entry in [2], in [3], in assay [4], in assay [5], in assay [7] and in assay [9] was “inactive” throughout. Also, the Potency result in [10] and in assay [17] was “inactive” each time.
